Several values for one entry are separate records, joined by “and”; a condition that tells them apart may be missing. Identical values can stand only once. Inconclusive results are not listed. Activity calls are given as the source filed them. Unless noted, calls follow the shape of the dose curve; as a rule, active = well fitted curve in the direction sought with a large enough effect; inconclusive = small, poorly fitted or top-dose-only effect, or another doubt; inactive = no such curve, though single readings can be large; an effect the other way counts as inactive or inconclusive.
What was measured:
[1] = Cell Viability - Jurkat (AID 426;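 active = dose-dependent loss of cell ATP signal giving a full or clear fitted curve, ranked by lower potency value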; also: potency is read from the fitted curve at half-maximal effect); settings: qHTS
Outline: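 Cytotoxicity was scored as loss of cellular ATP, measured by luciferase-based luminescence, in Jurkat clone E6-1 cells after 40 h compound treatment; tamoxifen and doxorubicin served as positive controls.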

[2] = Cell Viability - Hek293 (AID 427;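 active = compounds whose dose-response curve shows a full or clear partial loss of cell viability, called from curve shape rather than a numeric limit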;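 also: potency is read from the fitted curve at half-maximal effect; cells exposed to compound for 40 hours at 37 °C before reading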); settings: qHTS
Outline: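 HEK293 cells in complete medium were exposed to compound for 40 hr at 37 °C, then cellular ATP was read by CellTiter-Glo luminescence. Data were normalized to DMSO (basal) and 100 uM tamoxifen (100% inhibition), and AC50 came from Hill fits.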

[3] = Cell Viability - HepG2 (AID 433; calls by dose curve;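 also: potency is read from the fitted curve at half-maximal effect; potency for ATP loss meaning cytotoxicity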); settings: qHTS
Outline: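 HepG2 hepatocellular carcinoma cells (1500/well) were treated with compounds for 40 h at 37 °C in complete medium; intracellular ATP was read by CellTiter-Glo luminescence. Data were normalized to DMSO and 100 uM tamoxifen, and AC50 came from Hill fits.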

[4] = Cell Viability - SK-N-SH (AID 435; calls by dose curve;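 also: potency is read from the fitted curve at half-maximal effect; compound exposure lasted 40 h at 37 °C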); settings: SK-N-SH neuroblastoma cell viability qHTS
Outline: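 SK-N-SH human neuroblastoma cells (1500/well) were exposed to compounds in complete medium for 40 h at 37 °C, and intracellular ATP was then measured by CellTiter-Glo luminescence. AC50 was taken from Hill fits, normalized to DMSO and 100 uM tamoxifen.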

[5] = Cell Viability - NIH 3T3 (AID 541); settings: NIH 3T3 cell viability, qHTS; activity change, negative = cytotoxicity: at 92.2 µM (top of the series);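 also: plate controls were DMSO alone for no effect and tamoxifen positive control for full effect; nearly all actives have a fitted effect of over 25% in size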
Outline: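 In this cytotoxicity screen, acute toxicity is scored as an ATP drop measured by CellTiter-Glo in NIH 3T3 fibroblasts following a 40 hr, 37 °C incubation with compound.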

[6] = Cell Viability - H-4-II-E (AID 543); settings: H-4-II-E rat hepatoma viability; series mostly up to 92.2 µM; also: % is scaled to controls: 0 for no effect and ±100 for the full control effect; nearly all actives have a fitted effect of over 35% in size
Outline: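 AC50 from Hill-modelled qHTS concentration-response curves. H-4-II-E rat hepatoma cells in complete medium, 40 hr exposure at 37 °C, viability by CellTiter-Glo ATP luminescence.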

[7] = Cell Viability - Mesenchymal (AID 546); settings: mesenchymal cells viability, qHTS; activity change, negative = cytotoxicity: at 91.7 µM (top of the series);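 also: cells exposed to compound for 40 hours before reading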
Outline: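 CellTiter-Glo luminescence (intracellular ATP, 20 min room temperature) after 40 hr compound exposure at 37 °C of 1000 glomerulus-derived human kidney mesenchymal cells/well; AC50 values obtained by fitting qHTS concentration-response data to the Hill equation.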

[8] = Cellular Toxicity (caspase-3) HepG2 (AID 654); settings: HepG2 caspase-3 activation, luminescence, 0% = DMSO only, 100% = tamoxifen; series mostly up to 92.2 µM;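 also: cells exposed to compound for 16 hours before reading; 0% = DMSO alone and 100% = caspase signal from 100 µM tamoxifen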
Outline: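 Concentration-response AC50 values reflect caspase-3/7 induction in HepG2 cells after 16 hours of compound exposure, quantified by luminescence from liberated aminoluciferin and referenced to 100 uM tamoxifen as full stimulation.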

[9] = Cellular Toxicity (caspase-3) HUV-EC-C (AID 656); settings: HUV-EC-C cells, caspase-3 activation (apoptosis), vehicle = 0, 100 µM tamoxifen = 100%; series mostly up to 92.2 µM
Outline: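 HUV-EC-C endothelial cells, 1000/well, were pre-incubated 5 hr at 37°C, then exposed to compounds for 16 hr at 37°C. Caspase-Glo 3/7 luminescence was read after 20 min at room temperature. AC50 came from Hill fits, normalized to DMSO and 100 uM tamoxifen.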

[10] = Cellular Toxicity (caspase-3) BJ (AID 658); settings: BJ fibroblasts, luminescence, normalized: DMSO 0%, staurosporine 100%; series mostly up to 91.7 µM
Outline: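 Caspase-Glo 3/7 luminescence, read 1 hr after reagent at room temperature, in normal BJ fibroblasts exposed 16 hours at 37 °C. AC50 values from Hill-equation concentration-response, scaled between DMSO basal and 10 uM staurosporine as 100%.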

[11] = Cellular Toxicity (caspase-3) MRC-5 (AID 659); settings: MRC-5 cells, luminescence, normalized: DMSO 0%, 10 µM staurosporine 100%; series mostly up to 91.7 µM
Outline: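 Luminescent Caspase-Glo 3/7 read-out (1 h, room temperature) after a 16 h, 37 °C compound exposure of MRC-5 lung fibroblasts at 1500 cells/well. Concentration-response AC50 from Hill equation; 0% DMSO, 100% 10 uM staurosporine.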

[12] = Cellular Toxicity (caspase-3) Mesangial (AID 660); settings: mesangial cells, normalized: DMSO 0%, 100 µM tamoxifen 100%; series mostly up to 91.7 µM;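 also: combined caspase 3 and 7 activity read by Caspase-Glo luminescence; cells exposed to compound for 16 h before the caspase read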
Outline: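 AC50 values come from Hill-equation fits of caspase 3/7 activation, measured as Caspase-Glo luminescence in human glomerular mesangial cells exposed to compound for 16 h at 37 °C; 100% set by 100 uM tamoxifen.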

[13] = Cellular Toxicity (caspase-3) NIH 3T3 (AID 666); settings: NIH 3T3 caspase-3 activation, apoptosis/toxicity, 0% DMSO, 100% is 100 µM tamoxifen; series mostly up to 92.2 µM;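 also: 0% = DMSO basal and 100% = 100 µM tamoxifen stimulation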
Outline: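 Activity: caspase-3/7 induction, NIH 3T3 cells, 16 hr treatment at 37°C, luminescent Caspase-Glo detection; AC50 via Hill equation.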

[14] = Cellular Toxicity (caspase-3) Renal Proximal Tubule (AID 667); settings: renal proximal tubule cells, primary cells freshly taken from rat, solvent-only wells 0%, staurosporine 100%; series mostly up to 91.7 µM;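 also: cells exposed to compound for 16 hours at 37 °C before detection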
Outline: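 Primary rat proximal tubule cells, 1000/well, 5 h plating at 37 °C, then compound 16 h at 37 °C. Caspase-Glo 3/7 reagent, 1 h RT, luminescence. Normalized to DMSO (basal) and 10 uM staurosporine (100%); Hill-fit AC50.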

[15] = MultiTox-Fluor Cytotoxicity Assay - LYMP1-003 - Live Cells (AID 962); settings: LYMP1-003 lymphoblastoid cells, MultiTox-Fluor live-cell protease fluorescence; series mostly up to 92.2 µM;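 also: 0% = DMSO only and full loss = 92 µM tetraoctylammonium bromide; cytotoxic hits lower the live-cell protease signal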
Outline: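 Human lymphoblastoid line LYMP1-003 in complete culture medium, treated 16 hr with titrated compounds. Viable cells quantified via cell-permeant GF-AFC substrate fluorescence; AC50 derived by Hill fitting.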

[16] = Cell Viability - LYMP1-003 - Assay at 40 hr (AID 964); settings: LYMP1-003 lymphoblastoid viability; series mostly up to 92.2 µM; also: % is scaled to controls: 0 for no effect and ±100 for the full control effect; nearly all actives have a fitted effect of over 60% in size
Outline: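 Acute toxicity is scored as a concentration-dependent loss of intracellular ATP in LYMP1-003 cells (2500/well, complete medium) after 40 hr at 37 C, measured by CellTiter-Glo luminescence; AC50 values derive from standard Hill modelling.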

[17] = Cell Viability - LYMP2-011 (AID 969); settings: LYMP2-011 lymphoblastoid cells viability; series mostly up to 92.2 µM;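 also: cells exposed to compound for 24 hours; 0% = DMSO only and full inhibition = 92 µM tetraoctylammonium bromide; nearly all actives have a fitted effect of over 60% in size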
Outline: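 Cells seeded at 2500 per well rest 5 hr before compound addition, then incubate 24 hr at 37 C. CellTiter-Glo reagent is added for 30 min at room temperature before luminescence detection.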

[18] = qHTS Assay for Identification of Small Molecule Inducers of Hypoxia Response (AID 2120; active = well fitted curve in the direction sought with a large enough effect in the signal ratio, with a control signal flat, not every such curve was filed as active; the % refers to the signal ratio; also: 0% is about no effect); settings: hypoxia response reporter cells, beta-lactamase ratio readout; series mostly up to 104 µM
Outline: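 HRE-bla ME-180, 2500 cells/well, 0.5% dialyzed FBS medium; cpd titration, 17 h 37 degrees C; CCF4 2.5 h RT; Ex 405, Em 460/530 ratio -> %Activity, AC50.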

[19] = target: Peroxisome proliferator-activated receptor alpha (Homo sapiens) (UniProt Q07869); assay: qHTS assay for small molecule agonists of the peroxisome proliferator-activated receptor alpha (PPARalpha) signaling pathway (AID 651778); settings: PathHunter PPARalpha complementation, chemiluminescence, 6 h; max response: hits give high values; also: % of control where 0% means no effect
Outline: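 Chemiluminescence from complemented enzyme reported PPARalpha activation in cells after 6 hr of compound treatment at 37 C. The detection reagent was incubated for 60 min at room temperature, and compounds were scored as agonists.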

[20] = target: Mitogen-activated protein kinase 10 (Mus musculus) (UniProt Q61831); assay: JNK3 AlphaScreen Assay (AID 530; active = well fitted curve in either direction with a large enough effect, not every such curve was filed as active;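 also: kinase came from lysate of stimulated human HepG2 cells; signal reports phosphorylation of biotinylated GST-cJun 1-79 at Ser73 with 10 µM ATP; % is scaled to controls: 0 for no effect and ±100 for the full control effect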); settings: JNK3 lysate, c-Jun phosphorylation; series mostly up to 57.1 µM
Outline: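 Kinase buffer: 20 mM Tris-HCl pH 7.6, 10 mM MgCl2, 1 mM DTT, 0.1 mM Na3VO4, 0.01% Tween-20; ATP 10 uM. Substrate biotin-GST-cJun(1-79), enzyme from activated HepG2 lysates. Detection by Ser73 phospho-antibody AlphaScreen.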

Chain of Peroxisome proliferator-activated receptor alpha (Homo sapiens) (Q07869 whole entry, looked up): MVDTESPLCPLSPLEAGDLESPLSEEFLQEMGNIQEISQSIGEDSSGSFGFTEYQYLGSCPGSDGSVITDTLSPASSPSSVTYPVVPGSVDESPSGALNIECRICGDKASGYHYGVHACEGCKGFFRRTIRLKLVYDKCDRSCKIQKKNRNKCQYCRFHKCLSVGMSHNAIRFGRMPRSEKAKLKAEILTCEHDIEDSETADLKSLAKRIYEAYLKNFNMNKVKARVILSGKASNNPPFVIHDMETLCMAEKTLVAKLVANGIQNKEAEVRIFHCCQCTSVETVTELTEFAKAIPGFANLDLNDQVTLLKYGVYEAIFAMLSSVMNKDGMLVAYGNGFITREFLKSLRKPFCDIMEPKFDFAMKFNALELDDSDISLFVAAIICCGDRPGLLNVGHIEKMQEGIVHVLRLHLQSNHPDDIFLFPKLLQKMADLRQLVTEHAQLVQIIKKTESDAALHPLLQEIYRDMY

Cc1ccc([N+](=O)[O-])c(C)c1
inactive: Potency [1] > 92 µM | Potency [2] > 92 µM | Potency [3] > 92 µM | Potency [4] > 92 µM | Potency [5] | Potency [6] | activity change, negative = cytotoxicity [7] 1.9% | outcome [8] | outcome [9] | outcome [10] | outcome [11] | outcome [12] | outcome [13] | outcome [14] | Potency [15] | Potency [16] | Potency [17] | outcome [18] | max response [19] -4.28% and -0.811%

O=C(O)c1ccc(O)cc1O
inactive: Potency [1] > 92 µM | Potency [2] > 92 µM | Potency [3] > 92 µM | Potency [4] > 92 µM | Potency [20] | Potency [5] | Potency [6] | activity change, negative = cytotoxicity [7] 5.57% and 9.36% | outcome [8] | outcome [9] | outcome [10] | outcome [11] | outcome [12] | outcome [13] | outcome [14] | Potency [15] | Potency [16] | Potency [17] | outcome [18] | max response [19] -2.85% and -4.3%

CCO
inactive: Potency [1] > 92 µM | Potency [2] > 92 µM | Potency [3] > 92 µM | Potency [4] > 92 µM | Potency [20] | Potency [5] | Potency [6] | activity change, negative = cytotoxicity [7] -1.16% | outcome [8] | outcome [9] | outcome [10] | outcome [11] | outcome [12] | outcome [13] | outcome [14] | Potency [15] | Potency [16] | Potency [17] | outcome [18] | max response [19] -0.991%

Clc1cc(Cl)c(Cl)c(Cl)c1Cl
inactive: Potency [1] > 92 µM | Potency [2] > 92 µM | Potency [3] > 92 µM | Potency [4] > 92 µM | Potency [5] | Potency [6] | activity change, negative = cytotoxicity [7] -0.0158% | outcome [8] | outcome [9] | outcome [10] | outcome [11] | outcome [12] | outcome [13] | outcome [14] | Potency [15] | Potency [16] | Potency [17] | outcome [18] | max response [19] -5.3% and -0.232%

OCCNCCO
inactive: Potency [1] > 92 µM | Potency [2] > 92 µM | Potency [3] > 92 µM | Potency [4] > 92 µM | Potency [20] | Potency [5] | Potency [6] | activity change, negative = cytotoxicity [7] 11.5% | outcome [8] | outcome [9] | outcome [10] | outcome [11] | outcome [12] | outcome [13] | outcome [14] | Potency [15] | Potency [16] | Potency [17] | outcome [18] | max response [19] 0.687% and 0.279%
